In PubChem BioAssay (EPA / NIEHS) one finds outcome and AC50 data, which are given here for 14 compounds.

Broadly, the AC50 is the concentration giving half of the maximal activity seen.

Molecules are shown by their SMILES. Inconclusive results are not listed. Active and inactive are the calls of the source. Rule for the calls, unless noted: active = hit-call score of the fitted dose curve at least 0.9, where 1 is the maximum; inconclusive = response in the unintended direction; inactive = score below 0.9.

Read-out in one experiment: not listed separately
Nature of the experiment: BSK_SAg_SRB: Viability Assessment in the BioMAP Diversity Plus: SAg Assay (AID 2283096; active = hit-call score of the fitted dose curve at least 0.9, where 1 is the maximum; inactive = score below 0.9;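 note: cells read one day after compound addition; hits may be either gain or loss of signal compared with DMSO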). Particulars: primary human HUVEC with PBMC. The method, boiled down:
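Compounds were added to a human vascular co-culture of umbilical vein endothelium and PBMC. After 24 h, parallel cultures were fixed with 10% TCA, stained with 0.1% sulforhodamine B and read at 560 nm. Gain or loss of signal was fitted relative to DMSO.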
Regarding `Nc1cc([N+](=O)[O-])ccc1O`, the result was inactive.
`c1ccc2sc(SN(C3CCCCC3)C3CCCCC3)nc2c1`: the AC50 was 11400 nM (active).
In the case of `COc1cc(C=O)ccc1OC(=O)C(C)C`, the result was inactive.
Still for that read-out and setting: next, `CC(C)c1ccc(C(C)C)cc1`: “inactive”.

For a further experiment, the target named is human CYP19A1, CYP19A1 (gene 1588) (UniProt P11511). The experiment can be described thus: NVS_ADME_hCYP19A1: NovaScreen (NVS) CYP450-related Enzyme Activity (ADME) Assay for human CYP19A1 (AID 2283098).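 For AC50: potency for inhibitors seen as loss of fluorescent enzyme signal.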
Chain of human CYP19A1, CYP19A1 (gene 1588) (P11511 whole entry, looked up): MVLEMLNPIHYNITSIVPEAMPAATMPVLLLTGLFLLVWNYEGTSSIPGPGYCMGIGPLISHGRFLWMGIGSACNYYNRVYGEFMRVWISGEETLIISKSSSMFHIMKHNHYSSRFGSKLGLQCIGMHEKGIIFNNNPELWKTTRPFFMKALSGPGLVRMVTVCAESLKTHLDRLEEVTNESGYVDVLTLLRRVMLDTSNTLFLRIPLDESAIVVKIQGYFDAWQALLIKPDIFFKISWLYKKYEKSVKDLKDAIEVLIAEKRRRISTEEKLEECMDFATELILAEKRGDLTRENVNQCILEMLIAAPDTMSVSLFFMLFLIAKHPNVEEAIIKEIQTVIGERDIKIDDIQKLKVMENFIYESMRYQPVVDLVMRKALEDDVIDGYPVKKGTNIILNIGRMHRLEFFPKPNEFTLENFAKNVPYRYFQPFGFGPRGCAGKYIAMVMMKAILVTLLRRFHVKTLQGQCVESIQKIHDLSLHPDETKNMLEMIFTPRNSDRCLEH
Details: not given
A digest of the protocol:
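Fluorescence intensity read-out; activity taken as signal loss relative to acetonitrile vehicle. Extracted enzyme, specific substrate, no cells, 0.5 h exposure. Duplicate single-point screen at 10 uM, then concentration–response follow-up for actives.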
In the case of `CCCCCCCCCCCCCCCC(=O)OC[C@H](O)[C@H]1OC(=O)C(O)=C1O`, the AC50 was 2330 nM (active).
Take `CN(C)CCCN`: the compound was classed as inactive.
With `Cc1ccc(C(C)C)cc1O`, the AC50 is 3830 nM (active).
With `CCCCCCCCCCCCCOS(=O)(=O)O`, the compound was classed as inactive.

For the next experiment, the target named is human CYP2C9, CYP2C9 (gene 1559) (UniProt P11712). The experiment can be described thus: NVS_ADME_hCYP2C9: NovaScreen (NVS) CYP450-related Enzyme Activity (ADME) Assay for human CYP2C9 (AID 2283108).
Chain of human CYP2C9, CYP2C9 (gene 1559) (P11712 whole entry, looked up): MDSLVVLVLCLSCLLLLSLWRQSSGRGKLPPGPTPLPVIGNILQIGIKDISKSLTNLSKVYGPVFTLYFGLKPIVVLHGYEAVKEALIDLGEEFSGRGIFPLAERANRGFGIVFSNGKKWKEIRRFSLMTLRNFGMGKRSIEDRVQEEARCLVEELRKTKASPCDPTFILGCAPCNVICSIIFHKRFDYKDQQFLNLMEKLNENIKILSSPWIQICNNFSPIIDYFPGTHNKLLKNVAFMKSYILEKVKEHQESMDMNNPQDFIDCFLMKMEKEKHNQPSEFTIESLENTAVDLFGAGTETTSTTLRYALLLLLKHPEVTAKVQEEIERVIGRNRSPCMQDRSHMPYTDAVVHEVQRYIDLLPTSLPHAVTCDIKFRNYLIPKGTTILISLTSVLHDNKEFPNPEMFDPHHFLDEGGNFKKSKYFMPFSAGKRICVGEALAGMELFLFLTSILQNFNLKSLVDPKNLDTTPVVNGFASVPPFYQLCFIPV
Details: not given
Here is the method: NVS_ADME_hCYP2C9 is a biochemical, single-readout assay that uses extracted gene-proteins from SF9 in a cell-free assay. Measurements were taken 0.75 hour after chemical dosing in a 96-well plate.NVS_ADME_hCYP2C9 is one of one assay component(s) measured or calculated from the NVS_ADME_hCYP2C9 assay. It is designed to make measurements of enzyme activity, a form of enzyme reporter, as detected with fluorescence intensity signals by Fluorescence technology.Data from the assay component NVS_ADME_hCYP2C9 was analyzed into 1 assay endpoint. This assay endpoint, NVS_ADME_hCYP2C9, was analyzed in the positive analysis fitting direction relative to Acetonitrile as the negative control and baseline of activity. Using a type of enzyme reporter, loss-of-signal activity can be used to understand changes in the enzymatic activity as they relate to the gene CYP2C9. Furthermore, this assay endpoint can be referred to as a primary readout, because this assay has produced multiple assay endpoints where this one serves a enzymatic activity function. To generalize the intended target to other relatable targets, this assay endpoint is annotated to the cyp intended target family, where the subfamily is xenobiotic metabolism.
Binding assays used specific radioligands (tritiated, iodinated) with non-radioactive competitive displacement ligands in agonist or antagonist protocols (as indicated) and various reference compounds and inhibitors to titrate specific binding to receptors and transporters. Most enzyme assays (CYPs, kinases, phosphatases, proteases, HDACs) used recombinant protein and specific substrates (fluorescence mostly, some colorimetric and radioactive) and inhibitors, followed by a biochemical separation of substrate and product. All assays for the biochemical HTS were initially run in duplicate at a single concentration (10 uM for CYP450 assays and 25 uM for all others). […] Each assay was run with positive and negative controls, and concurrent controls on every plate. The follow-up (secondary) screen tested active chemical-pairs in concentration series, as well as a few additional assays not tested in the primary screen, some selected negative inactives, and several cases re-run in the concentration series for confirmatory purposes.
`Nc1ccc(F)c([N+](=O)[O-])c1`: the compound was classed as inactive.
Regarding `CCn1c2ccccc2c2cc(N)ccc21`, the AC50 is 405 nM (active).
Still for that read-out and setting: the result for `CC(=O)O[C@]1(C(C)=O)CC[C@H]2[C@@H]3C[C@H](C)C4=CC(=O)CC[C@]4(C)[C@H]3CC[C@@]21C` reads 119 nM (active).
Same read-out and setting: the result for `O=P(c1ccccc1)(c1ccccc1)c1ccccc1` reads 3190 nM (active).

The target in the next experiment is Cytochrome P450 3A4 (Homo sapiens) (UniProt P08684). Nature of the experiment: NVS_ADME_hCYP3A4: NovaScreen (NVS) CYP450-related Enzyme Activity (ADME) Assay for human CYP3A4 (AID 2283110).
Chain of Cytochrome P450 3A4 (Homo sapiens) (P08684 whole entry, looked up): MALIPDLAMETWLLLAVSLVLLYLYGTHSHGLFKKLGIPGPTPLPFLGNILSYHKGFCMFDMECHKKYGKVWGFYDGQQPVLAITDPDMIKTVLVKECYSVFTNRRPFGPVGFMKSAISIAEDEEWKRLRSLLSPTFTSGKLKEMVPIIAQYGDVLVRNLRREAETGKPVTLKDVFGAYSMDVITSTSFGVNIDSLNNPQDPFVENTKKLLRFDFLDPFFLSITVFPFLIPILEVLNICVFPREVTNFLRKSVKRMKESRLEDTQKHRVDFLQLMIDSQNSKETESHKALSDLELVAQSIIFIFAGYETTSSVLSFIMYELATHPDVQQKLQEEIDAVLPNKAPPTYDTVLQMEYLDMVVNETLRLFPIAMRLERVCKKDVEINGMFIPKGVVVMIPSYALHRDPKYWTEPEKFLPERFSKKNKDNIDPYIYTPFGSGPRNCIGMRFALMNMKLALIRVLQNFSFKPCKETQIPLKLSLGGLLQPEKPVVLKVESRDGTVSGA
Details: not given
A digest of the protocol:
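Recombinant CYP3A4 from insect cells, fluorescence enzyme read-out, 0.33 h after chemical addition. Acetonitrile = negative control/baseline. Primary HTS: 10 uM in duplicate; actives re-tested in concentration series.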
Consider `O=C1OC2(c3cc(Br)c(O)c(Br)c3Oc3c2cc(Br)c(O)c3Br)c2c(Cl)c(Cl)c(Cl)c(Cl)c21`, for which the result was inactive.
For the compound `CC(=O)O[C@]1(C(C)=O)CC[C@H]2[C@@H]3C[C@H](C)C4=CC(=O)CC[C@]4(C)[C@H]3CC[C@@]21C`, the AC50 was 9.97 nM (active).
As to `CC1(C)[C@H]2CC[C@]1(C)[C@H](O)C2`, the result was inactive.
